From PubChem BioAssay (EPA / NIEHS)
Activity calls are given as the source filed them. Rule for the calls: active = hit-call score of the fitted dose curve at least 0.9, where 1 is the maximum; inactive = score below 0.9.

Legend:
Details in all cases: mRNA level, 48 h; actives raise or lower the signal
HGF (gene 3082) = assay: LTEA_HepaRG_HGF: Life Technologies and Expression Analysis (LTEA) Assay for Hepatocyte Growth Facto (HGF) using HepaRG (AID 2283505)
How it was run: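 Read-out is HGF transcript level by qRT-PCR, normalized to three housekeeping genes, fitted bidirectionally against 0.5% DMSO vehicle. Human HepaRG cells received test chemicals for 48 h at up to 100 uM.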

[1] = read-out: Insulin Like Growth Factor 1 (IGF1), IGF1 (gene 3479); assay: LTEA_HepaRG_IGF1: Life Technologies and Expression Analysis (LTEA) Assay for Insulin Like Growth Factor 1 (IGF1) using HepaRG (AID 2283506)
How it was run: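 Cells are thawed, plated and cultured 48 h, then exposed in duplicate to chemical (highest 100 uM, half-log steps, 0.5% DMSO) for another 48 h. Total RNA is analysed by Fluidigm qRT-PCR for IGF1 expression relative to vehicle.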

[2] = read-out: Intercellular Adhesion Molecule 1 (ICAM1), ICAM1 (gene 3383); assay: LTEA_HepaRG_ICAM1: Life Technologies and Expression Analysis (LTEA) Assay for Intercellular Adhesion Molecule 1 (ICAM1) using HepaRG (AID 2283507)
How it was run: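 Readout is qRT-PCR mRNA level, normalized to three housekeeping genes and fitted bidirectionally against 0.5% DMSO vehicle. Human HepaRG cultures received compound for 48 h, top concentration 100 uM with half-log dilutions.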

[3] = read-out: Insulin-like growth factor-binding protein 1 (IGFBP1), IGFBP1 (gene 3484); assay: LTEA_HepaRG_IGFBP1: Life Technologies and Expression Analysis (LTEA) Assay for Insulin-like growth factor-binding protein 1 (IGFBP1) using HepaRG (AID 2283508)
How it was run: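 Thawed HepaRG cells are plated for 48 h, switched to serum-free induction medium, then dosed in duplicate for another 48 h (100 uM top, half-log steps). Lysates in RLT go to qRT-PCR, and gain or loss of signal is fitted relative to vehicle.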

[4] = read-out: Interleukin 6 (IL6), IL6 (gene 3569); assay: LTEA_HepaRG_IL6: Life Technologies and Expression Analysis (LTEA) Assay for Interleukin 6 (IL6) using HepaRG (AID 2283509)
How it was run: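 Changes in IL6 mRNA, up or down relative to 0.5% DMSO controls, were derived from concentration-response curves in human HepaRG cells treated for 48 h at up to 100 uM, with ACTB, GAPDH and POLR2A as normalizers.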

[5] = read-out: Interleukin 6 Receptor (IL6R), IL6R (gene 3570); assay: LTEA_HepaRG_IL6R: Life Technologies and Expression Analysis (LTEA) Assay for Interleukin 6 Receptor (IL6R) using HepaRG (AID 2283510);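 for AC50: differentiated human HepaRG liver cells in serum-free induction medium; TaqMan qRT-PCR signal normalized to ACTB GAPDH and POLR2A housekeeping genes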
How it was run: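 Cells were thawed, plated and cultured 48 h, then medium was changed to serum-free induction medium. Chemicals were added in duplicate (100 uM top, half-log steps, 0.5% DMSO) for 48 h. Lysates were analyzed by qRT-PCR for IL6R expression.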

[6] = read-out: Potassium channel subfamily K member 1 (KCNK1), KCNK1 (gene 3775); assay: LTEA_HepaRG_KCNK1: Life Technologies and Expression Analysis (LTEA) Assay for Potassium channel subfamily K member 1 (KCNK1) using HepaRG (AID 2283511)
How it was run: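 Human HepaRG cultures receive test chemicals for 48 h in 0.5% DMSO, top concentration 100 uM with half-log dilutions. Induction or suppression of KCNK1 mRNA relative to DMSO is derived by bidirectional fitting of qRT-PCR data.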

[7] = read-out: Keratin 19 (KRT19), KRT19 (gene 3880); assay: LTEA_HepaRG_KRT19: Life Technologies and Expression Analysis (LTEA) Assay for Keratin 19 (KRT19) using HepaRG (AID 2283512)
How it was run: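 KRT19 transcript levels, measured by Fluidigm qRT-PCR against three housekeeping genes, are fitted for gain or loss of signal relative to DMSO. Human HepaRG cells receive test chemicals (top 100 uM, half-log steps, 0.5% DMSO) for 48 hours.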

[8] = read-out: JUN Transcription Factor, JUN (gene 3725); assay: LTEA_HepaRG_JUN: Life Technologies and Expression Analysis (LTEA) Assay for JUN Transcription Factor using HepaRG (AID 2283513)
How it was run: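 Read-out is JUN transcript level by TaqMan qRT-PCR, normalized to ACTB, GAPDH and POLR2A, after 48 h chemical treatment of HepaRG cells. Concentration-response spanned eight half-log points up to 100 uM in 0.5% DMSO.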

[9] = read-out: Lipase C (LIPC), LIPC (gene 3990); assay: LTEA_HepaRG_LIPC: Life Technologies and Expression Analysis (LTEA) Assay for Lipase C (LIPC) using HepaRG (AID 2283514)
How it was run: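 In this multiplexed gene-expression screen, human HepaRG cultures received test chemicals for 48 h across eight concentrations with 100 uM highest, in duplicate. Values reflect LIPC mRNA induction or suppression versus DMSO vehicle, from normalized qRT-PCR.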

[10] = read-out: Lipoprotein lipase (LPL), LPL (gene 4023); assay: LTEA_HepaRG_LPL: Life Technologies and Expression Analysis (LTEA) Assay for Lipoprotein lipase (LPL) using HepaRG (AID 2283515)
How it was run: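 Concentration-response testing used half-log steps from 100 uM in 0.5% DMSO on human HepaRG cells, 48 h, duplicate wells. Phenobarbital 1 mM served as induction control; LPL mRNA was normalized to ACTB, GAPDH, POLR2A.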

[11] = read-out: MicroRNA 122 (MIR122), gene 406906; assay: LTEA_HepaRG_MIR122: Life Technologies and Expression Analysis (LTEA) Assay for MicroRNA 122 (MIR122) using HepaRG (AID 2283516); note: the transcript read is the microRNA miR-122
How it was run: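 Human liver HepaRG cultures receive test chemicals for 48 h at eight half-log concentrations from 100 uM. Expression is quantified by qRT-PCR with ACTB/GAPDH/POLR2A normalization and fitted bidirectionally against 0.5% DMSO.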

[12] = read-out: matrix metalloproteinase-10 (MMP10), MMP10 (gene 4319); assay: LTEA_HepaRG_MMP10: Life Technologies and Expression Analysis (LTEA) Assay for matrix metalloproteinase-10 (MMP10) using HepaRG (AID 2283517)
How it was run: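 In differentiated HepaRG cultures kept in 0.5% DMSO, test chemicals act for 48 h over an eight-point range with a top dose of 100 uM. Expression is then quantified by TaqMan RT-PCR against ACTB, GAPDH and POLR2A.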

MYC, MYC (gene 4609) = assay: LTEA_HepaRG_MYC: Life Technologies and Expression Analysis (LTEA) Assay for MYC using HepaRG (AID 2283518)
How it was run: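 HepaRG, ~100,000 cells/well, collagen I; 48 h plating; serum-free induction medium; 48 h dosing, duplicate, 100 uM top, half-log, 0.5% DMSO; total RNA → qRT-PCR MYC; gain/loss fit vs DMSO.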

[13] = read-out: Paternally Expressed 10 (PEG10), PEG10 (gene 23089); assay: LTEA_HepaRG_PEG10: Life Technologies and Expression Analysis (LTEA) Assay for Paternally Expressed 10 (PEG10) using HepaRG (AID 2283520);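 for AC50: differentiated HepaRG human liver cells in serum-free induction medium with 0.5% DMSO; PEG10 transcript by qRT-PCR normalised to ACTB GAPDH and POLR2A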
How it was run: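 Human HepaRG cultures are dosed for 48 h across an eight-point half-log series starting at 100 uM, with 0.5% DMSO as vehicle and baseline. Gain or loss of PEG10 transcript is measured by qRT-PCR and fitted in both directions.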

[14] = read-out: Nuclear factor NF-kappa-B p105 subunit (Homo sapiens) (UniProt P19838); assay: LTEA_HepaRG_NFKB1: Life Technologies and Expression Analysis (LTEA) Assay for Nuclear Factor Kappa B Subunit 1 (NFKB1) using HepaRG (AID 2283521)
How it was run: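 Human HepaRG cells receive eight half-log concentrations, highest 100 uM, for 48 h. NFKB1 expression is then quantified by qRT-PCR and analysed for up- or down-regulation relative to 0.5% DMSO vehicle.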

[15] = read-out: Protein phosphatase 2A (PPP2R4), PTPA (gene 5524); assay: LTEA_HepaRG_PPP2R4: Life Technologies and Expression Analysis (LTEA) Assay for Protein phosphatase 2A (PPP2R4) using HepaRG (AID 2283522)
How it was run: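 Cells were plated, cultured 48 h, switched to serum-free induction medium, then dosed for 48 h (8 points, max 100 uM, 0.5% DMSO). RNA was isolated and PPP2R4 expression measured by TaqMan qRT-PCR.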

[16] = read-out: Phosphatase and tensin (PTEN), PTEN (gene 5728); assay: LTEA_HepaRG_PTEN: Life Technologies and Expression Analysis (LTEA) Assay for Phosphatase and tensin (PTEN) using HepaRG (AID 2283523)
How it was run: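 Expression of PTEN is quantified in the human liver line HepaRG following two days of dosing (top concentration 100 uM, half-log dilutions, 0.5% DMSO). Values derive from bidirectional curve fitting relative to DMSO controls.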

[17] = read-out: solute carrier (SLC22A1), SLC22A1 (gene 6580); assay: LTEA_HepaRG_SLC22A1: Life Technologies and Expression Analysis (LTEA) Assay for solute carrier (SLC22A1) using HepaRG (AID 2283524);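 for AC50: differentiated human HepaRG liver cells in serum-free induction medium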
How it was run: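 Transcript induction or suppression of SLC22A1 in human HepaRG cultures is scored after 48 h chemical treatment, with DMSO (0.5%) as baseline for bidirectional fitting. Concentrations span eight half-log points topping at 100 uM.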

[18] = read-out: matrix metalloproteinase-3 (MMP3), MMP3 (gene 4314); assay: LTEA_HepaRG_MMP3: Life Technologies and Expression Analysis (LTEA) Assay for matrix metalloproteinase-3 (MMP3) using HepaRG (AID 2283519)
How it was run: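 Human liver HepaRG cultures received chemicals (top concentration 100 uM, 0.5% DMSO) for 48 h in duplicate. MMP3 mRNA induction or loss was then assessed via TaqMan qRT-PCR with housekeeping-gene normalisation.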

Measured: AC50

Sequence of Nuclear factor NF-kappa-B p105 subunit (Homo sapiens) (P19838 whole entry, looked up): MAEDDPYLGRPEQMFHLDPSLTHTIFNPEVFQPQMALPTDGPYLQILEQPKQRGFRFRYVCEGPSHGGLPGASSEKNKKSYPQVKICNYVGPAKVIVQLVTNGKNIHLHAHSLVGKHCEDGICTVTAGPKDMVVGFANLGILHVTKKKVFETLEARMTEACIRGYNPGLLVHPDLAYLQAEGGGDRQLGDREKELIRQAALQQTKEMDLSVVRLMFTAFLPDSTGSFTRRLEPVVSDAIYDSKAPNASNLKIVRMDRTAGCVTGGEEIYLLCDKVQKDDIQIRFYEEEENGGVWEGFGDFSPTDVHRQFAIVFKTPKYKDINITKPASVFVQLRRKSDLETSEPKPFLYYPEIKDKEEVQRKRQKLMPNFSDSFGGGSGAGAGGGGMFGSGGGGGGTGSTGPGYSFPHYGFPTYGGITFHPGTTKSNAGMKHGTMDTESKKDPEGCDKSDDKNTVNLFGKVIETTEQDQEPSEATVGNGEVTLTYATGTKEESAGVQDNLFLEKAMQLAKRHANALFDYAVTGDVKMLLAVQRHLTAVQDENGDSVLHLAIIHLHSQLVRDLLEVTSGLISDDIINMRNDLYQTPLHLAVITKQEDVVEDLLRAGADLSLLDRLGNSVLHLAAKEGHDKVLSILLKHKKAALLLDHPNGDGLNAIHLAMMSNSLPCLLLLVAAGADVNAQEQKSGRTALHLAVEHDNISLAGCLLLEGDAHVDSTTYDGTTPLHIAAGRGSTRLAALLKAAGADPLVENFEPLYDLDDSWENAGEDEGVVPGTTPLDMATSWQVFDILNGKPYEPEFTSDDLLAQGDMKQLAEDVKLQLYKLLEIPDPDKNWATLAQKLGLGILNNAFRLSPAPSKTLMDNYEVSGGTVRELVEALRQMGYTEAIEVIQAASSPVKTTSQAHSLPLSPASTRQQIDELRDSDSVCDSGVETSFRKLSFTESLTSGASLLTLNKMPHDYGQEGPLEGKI

CC(C)CC(C)(O)C#CC(C)(O)CC(C)C (stereo unspecified)
not listed: [18]
inactive: all other assays above

O=C1OC(=O)C2C3C=CC(C3)C12 (stereo unspecified)
not listed: [5] | [10] | [14] | [18]
inactive: all other assays above

O=C(O)c1cccc(N(Cc2cccnc2)c2ccc(OC(F)F)c(OC(F)F)c2)c1
active: [7] 24.6 µM | [12] 91.7 µM | [18] 80.4 µM | [13] 50 µM | [14] 0.576 µM
inactive: all other assays above

COc1cccc(-c2ccc(/C=C\CN3CCCCCC3)cc2Cl)c1
inactive: HGF (gene 3082) | [5] | [11] | [15] | [16]
active: [1] 66.7 µM | [2] 75.7 µM | [3] 74.5 µM | [4] 74.8 µM | [6] 79.3 µM | [7] 45.2 µM | [8] 73.9 µM | [9] 70.6 µM | [10] 79 µM | [12] 71.3 µM | MYC, MYC (gene 4609) 81.1 µM | [13] 59 µM | [14] 45.2 µM | [17] 74.4 µM

CCOc1cccc(-n2cc(C(=O)N3CCN(c4cc(C(=O)O)c5ccccc5c4)CC3)nc2-c2ccc(C)cc2)c1
inactive: [2] | [6] | [8] | [12] | MYC, MYC (gene 4609) | [14]
active: HGF (gene 3082) 21.1 µM | [1] 26.6 µM | [3] 12.9 µM | [4] 74.2 µM | [5] 68.9 µM | [7] 16.2 µM | [9] 31.3 µM | [10] 87.1 µM | [11] 30.4 µM | [13] 33.2 µM | [15] 86.4 µM | [16] 79.2 µM | [17] 29.9 µM

CN(C)c1ccc(N=NS(=O)(=O)O)cc1
active: [1] 26.2 µM | [3] 75.3 µM | [5] 22.3 µM | [7] 18.9 µM | [17] 20.5 µM
not listed: [14] | [18]
inactive: all other assays above
